Several values for one entry are separate records, joined by “and”; a condition that tells them apart may be missing. Equal entries are not always repeated. Values without a mark were called inactive. Results filed as inconclusive are left out. Activity calls are given as the source filed them. Unless noted, calls come from the whole dose curve; as a rule, active = well fitted curve in the direction sought with a large enough effect; inconclusive = small, poorly fitted or top-dose-only effect, or another doubt; inactive = no such curve, though single readings can be large; an effect the other way counts as inactive or inconclusive. Bounds are passed on as bounds.

Assay [1] is described as follows: Cell Viability - Jurkat (AID 426;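 active = dose-dependent loss of cell ATP signal giving a full or clear fitted curve, ranked by lower potency value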;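 note: potency is the fitted concentration of half-maximal effect; cells exposed to compound for 40 hours at 37 °C before ATP read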). The following applies: qHTS. In a few lines: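 Luminescent ATP read-out (CellTiter-Glo, 20 min at room temperature) after 40 hr compound exposure at 37 °C of Jurkat E6-1 cells, 5000/well. Decreased ATP taken as cytotoxicity; AC50 from standard Hill equation.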
Background: Quantitative high-throughput screening tests each substance at several concentrations.

A short description of assay [2]: Cell Viability - NIH 3T3 (AID 541).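 For activity change, negative = cytotoxicity: plate controls were DMSO alone for no effect and tamoxifen positive control for full effect.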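 Note: cells exposed to compound for 40 hours; nearly all actives have a fitted effect of over 25% in size.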 Note: potency is the fitted concentration of half-maximal effect. The following applies: NIH 3T3 cell viability, qHTS; activity change, negative = cytotoxicity: at 92.2 µM (top of the series). In a few lines: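 qHTS format; 40 hr compound exposure, 37 °C; CellTiter-Glo luminescence (cellular ATP) read-out after 20 min at RT. Decrease in ATP = cytotoxicity; AC50 from standard Hill fit.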
Assay [3] is described as follows: Cellular Toxicity (caspase-3) SHSY5Y (AID 657). In a few lines: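 qHTS, SH-SY5Y, 1500 cells/well, 5 h pre-incubation 37 °C; compound 16 h 37 °C; Caspase-Glo 3/7 1 h RT; luminescence. Norm.: DMSO = 0, 10 uM staurosporine = 100%. Hill fit → AC50.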
Assay [4] deals with Cytochrome P450 3A4 (Homo sapiens) (UniProt P08684). The experiment in a line: qHTS Assay for Inhibitors and Substrates of Cytochrome P450 3A4 (AID 884). Note: nearly all actives have a fitted effect of over 50% in size. Note: potency is the fitted concentration of half-maximal effect. Put shortly:
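Luminescent readout of luciferin produced by CYP3A4 (20 nM) dealkylation of Luciferin-PPXE, 25 uM (its KM). NADPH-driven reaction ran 60 min at RT after 10 min compound preincubation; data scaled to 57 uM ketoconazole as 100% inhibition.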

The target in assay [5] is Peroxisome proliferator-activated receptor gamma (Homo sapiens) (UniProt P37231). The experiment in a line: qHTS assay for small molecule agonists of peroxisome proliferator-activated receptor gamma signaling (AID 588536; active = well fitted curve in the direction sought with a large enough effect in the signal ratio, with a control signal flat, not every such curve was filed as active; the % refers to the signal ratio;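 note: 0% = DMSO basal wells and 100% = rosiglitazone at 2 µM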). In a few lines:
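Using GeneBLAzer HEK293 cells, response was quantified by CCF4 fluorescence and normalized between basal DMSO (0%) and rosiglitazone 2 uM (100%); curves yielded half-maximal stimulation concentration and efficacy.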

The target in assay [6] is Vitamin D3 receptor (Homo sapiens) (UniProt P11473). The experiment in a line: qHTS assay for small molecule antagonists of vitamin D receptor signaling (AID 588541; calls by dose curve;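 note: receptor activated by calcitriol during compound treatment; % is set by controls: 0 for no effect and ±100 for the full control effect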). In a few lines: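 VDR-UAS-bla HEK293T cells in 2% charcoal-stripped FBS were stimulated with 1-alpha,25-dihydroxyvitamin D3 (3 nM final) plus compound for 16 h at 37 C. The beta-lactamase CCF4 readout was normalized to 50 nM agonist and DMSO, and Hill fits gave IC50.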
Sequence of Vitamin D3 receptor (Homo sapiens) (P11473 whole entry, looked up): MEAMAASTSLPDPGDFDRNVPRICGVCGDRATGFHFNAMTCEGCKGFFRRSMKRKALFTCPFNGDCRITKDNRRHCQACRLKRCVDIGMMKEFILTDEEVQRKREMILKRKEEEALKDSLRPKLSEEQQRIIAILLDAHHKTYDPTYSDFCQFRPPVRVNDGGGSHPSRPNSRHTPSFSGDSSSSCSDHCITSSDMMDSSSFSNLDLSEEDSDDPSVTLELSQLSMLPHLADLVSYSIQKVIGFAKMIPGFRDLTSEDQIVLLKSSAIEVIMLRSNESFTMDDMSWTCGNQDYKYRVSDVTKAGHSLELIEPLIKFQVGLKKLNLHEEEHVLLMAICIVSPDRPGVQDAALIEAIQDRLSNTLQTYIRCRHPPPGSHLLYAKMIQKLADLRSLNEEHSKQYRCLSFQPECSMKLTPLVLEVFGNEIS

For assay [7] the target is unchanged. In words: qHTS assay for small molecule agonists of vitamin D receptor signaling (AID 588543; calls by dose curve;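 note: 0% = DMSO basal and 100% = reference agonist control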). Put shortly: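 Reporter cells (HEK293T, VDR-UAS-bla) were seeded in medium with 2% charcoal-stripped serum and incubated 5 h, then compounds in concentration series were added for 16 h at 37 °C. Stimulation was scaled between DMSO basal and 50 nM 1α,25-dihydroxyvitamin D3.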

Assay [8] is described as follows: qHTS assay for small molecule agonists of the antioxidant response element (ARE) signaling pathway (AID 651741; active = well fitted activation curve with a large enough effect in the signal ratio; the % refers to the signal ratio; note: potency is the fitted concentration of half-maximal effect; for activation: % of control where 0% means no effect). Put shortly:
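HepG2 ARE-bla reporter cells, 2,000/well; 5 h settle at 37 C/5% CO2; compound pin transfer (23 nL, DMSO); 16 h at 37 C; LiveBLAzer B/G FRET substrate, 2 h RT; fluorescence intensity read.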

Assay [9] in a line: qHTS assay for small molecule activators of the p53 signaling pathway (AID 651743; active = well fitted activation curve with a large enough effect in the signal ratio, not every such curve was filed as active; the % refers to the signal ratio; note: potency is the fitted concentration of half-maximal effect; for activation: % of control where 0% means no effect). The following applies: HCT-116 p53RE-bla, beta-lactamase FRET ratio, 16 h; activation: hits give high values. In a few lines:
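Reporter: beta-lactamase driven by p53 response elements, stably integrated in HCT-116 cells. Cells seeded at 4,000/well, 5 h preincubation, compound (DMSO) 16 h at 37 C; B/G FRET substrate 2 h RT; fluorescence intensity read.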

Assay [10] in a line: qHTS assay for small molecule activators of the nuclear factor-kappa B (NF-kB) signaling pathway (AID 651749; active = well fitted activation curve with a large enough effect in the signal ratio; the % refers to the signal ratio; note: % of control where 0% means no effect). The following applies: NF-kB-bla ME-180 cells, beta-lactamase FRET ratio, 16 h; hits give high values. In a few lines:
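NF-kB-bla ME-180 cells, 2,000/well; 23 nL compound or DMSO pinned; 16 hr, 37C/5% CO2; beta-lactamase FRET read-out.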

Assay [11] concerns the target Tumor necrosis factor (Homo sapiens) (UniProt P01375). The experiment in a line: qHTS assay to identify small molecules that stimulate Tumor Necrosis Factor-alpha (TNF-alpha) secretion (AID 651757; active = well fitted curve in the direction sought with a large enough effect in the signal ratio; the % refers to the signal ratio; note: 0% is about no effect). In a few lines:
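THP-1 cells, 3000/well; compound 17 hrs, 37 C; add cryptate/XL665 anti-TNF-alpha antibody pair; 3 hr RT; TR-FRET (HTRF) read of secreted TNF-alpha. Quantitative HTS format.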

Assay [12] addresses Nuclear receptor ROR-gamma (Homo sapiens) (UniProt P51449). The experiment in a line: qHTS assay for small molecule antagonists of the retinoid-related orphan receptor gamma (ROR-gamma) signaling pathway (AID 651802). Note: nearly all actives have a fitted effect of over 60% in size. Note: potency is the fitted concentration of half-maximal effect. In a few lines:
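Luciferase read-out: ONE-Glo luminescence after 30 min at room temperature, following 16hr doxycycline induction at 37C, 5% CO2 of CHO cells with TET-inducible ROR and RORE-LUC reporter; decreased luminescence = reduced reporter activity.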

Assay [13] in a line: qHTS assay for small molecule antagonists of the retinoid-related orphan receptor gamma (ROR-gamma) signaling pathway - cell viability counter screen (AID 720652; active = well fitted curve in the direction sought with a large enough effect in the repeat runs; an effect the other way counts as inactive or inconclusive;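 note: CHO reporter cells with doxycycline-induced ROR-gamma expression; compound exposure lasted 16 hr before ATP read; % is set by controls: 0 for no effect and ±100 for the full control effect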). Put shortly:
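CHO RORE-LUC/TET-ROR line, 1,000 cells/well, 37 C 5% CO2 5 hr; cpd or DMSO + doxycycline induction, 16 hr. CellTiter-Glo, 30 min RT, luminescence = ATP content.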

The nature of assay [14]: qHTS assay for small molecule activators of the human pregnane X receptor (PXR) signaling pathway (AID 720659; call rule not given here; note: 0% is about no effect).
Assay [15] can be described thus: Cellular Toxicity (caspase-3) BJ (AID 658).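 Note: 0% = DMSO basal and 100% = 10 µM staurosporine.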 The following applies: Potency: caspase-3 activation. Put shortly: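 qHTS, BJ fibroblasts, 1000 cells/well; 5 hr preincubation, 16 hr compound, 37 °C; Caspase-Glo 3/7 reagent, 1 hr RT; luminescence. DMSO = 0%, 10 uM staurosporine = 100%. Hill-equation AC50.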
In assay [16] the target is Estrogen receptor (Homo sapiens) (UniProt P03372). The experiment in a line: qHTS assay for small molecule antagonists of estrogen receptor alpha signaling (AID 588513; active = well fitted curve in the direction sought with a large enough effect in the signal ratio, with a control signal flat, not every such curve was filed as active; the % refers to the signal ratio; note: % is set by controls: 0 for no effect and ±100 for the full control effect). In a few lines: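 Fluorescence from CCF4 substrate after 2 h at room temperature gave reporter activity; cells had been exposed to compound and 0.5nM 17-beta-estradiol for 18 h at 37 C. Hill-equation fitting yielded IC50 and maximal response.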
Sequence of Estrogen receptor (Homo sapiens) (P03372 whole entry, looked up): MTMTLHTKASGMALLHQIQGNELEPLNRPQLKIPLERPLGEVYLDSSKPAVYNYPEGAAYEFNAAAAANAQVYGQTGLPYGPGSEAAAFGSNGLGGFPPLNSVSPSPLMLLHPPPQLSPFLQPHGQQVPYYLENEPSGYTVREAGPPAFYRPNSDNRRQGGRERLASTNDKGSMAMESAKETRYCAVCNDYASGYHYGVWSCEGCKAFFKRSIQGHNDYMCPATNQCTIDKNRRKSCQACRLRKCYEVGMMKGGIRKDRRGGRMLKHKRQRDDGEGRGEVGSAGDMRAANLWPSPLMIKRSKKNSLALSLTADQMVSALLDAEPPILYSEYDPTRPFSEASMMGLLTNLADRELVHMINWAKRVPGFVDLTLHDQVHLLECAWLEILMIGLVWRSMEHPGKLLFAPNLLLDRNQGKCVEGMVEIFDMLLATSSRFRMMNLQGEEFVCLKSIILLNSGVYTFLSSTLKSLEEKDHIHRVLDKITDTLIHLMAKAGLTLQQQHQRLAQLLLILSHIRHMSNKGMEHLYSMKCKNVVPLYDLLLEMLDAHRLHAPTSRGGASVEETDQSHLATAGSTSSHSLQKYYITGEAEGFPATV

Assay [17] shares this target. In words: qHTS assay for small molecule agonists of estrogen receptor alpha signaling (AID 588514; calls by dose curve; note: nearly all actives have a fitted effect of over 70% in size; note: potency is the fitted concentration of half-maximal effect;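 for activation: 0% = vehicle only and 100% = reference agonist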). In a few lines:
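Read-out: CCF4 fluorescence from a beta-lactamase reporter in ER-alpha-UAS-bla HEK 293 cells after 18 hrs of compound exposure at 37 C. Normalized to 20 nM 17-beta-estradiol (100%) and DMSO (0%).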

Assay [18] is described as follows: Cellular Toxicity (caspase-3) H-4-II-E (AID 663).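 Note: cells exposed to compound for 16 hr before readout; 0% = DMSO basal and 100% = 100 µM tamoxifen.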 The following applies: Potency: caspase-3 activation. Put shortly: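 H-4-II-E rat hepatoma, 1500 cells/well, 5 hr settle at 37 °C; compound 16 hr, 37 °C, complete medium; Caspase-Glo 3/7, 20 min RT; luminescence. DMSO = 0%, 100 uM tamoxifen = 100%; Hill-equation AC50.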
The target in assay [19] is Peroxisome proliferator-activated receptor delta (Homo sapiens) (UniProt Q03181). The experiment in a line: qHTS assay for small molecule antagonists of peroxisome proliferator-activated receptor delta signaling (AID 588535; active = well fitted inhibition curve with a large enough effect in the signal ratio, with a control signal flat, not every such curve was filed as active; the % refers to the signal ratio). In a few lines: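 Beta-lactamase reporter read-out (405 nm excitation, 460/530 nm emission) after CCF4 loading for 2 hrs at RT. HEK293T PPAR-delta-UAS-bla cells, 2% charcoal/dextran FBS, compounds for 18 hrs at 37 C. Hill fit gave IC50 and efficacy.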
Sequence of Peroxisome proliferator-activated receptor delta (Homo sapiens) (Q03181 whole entry, looked up): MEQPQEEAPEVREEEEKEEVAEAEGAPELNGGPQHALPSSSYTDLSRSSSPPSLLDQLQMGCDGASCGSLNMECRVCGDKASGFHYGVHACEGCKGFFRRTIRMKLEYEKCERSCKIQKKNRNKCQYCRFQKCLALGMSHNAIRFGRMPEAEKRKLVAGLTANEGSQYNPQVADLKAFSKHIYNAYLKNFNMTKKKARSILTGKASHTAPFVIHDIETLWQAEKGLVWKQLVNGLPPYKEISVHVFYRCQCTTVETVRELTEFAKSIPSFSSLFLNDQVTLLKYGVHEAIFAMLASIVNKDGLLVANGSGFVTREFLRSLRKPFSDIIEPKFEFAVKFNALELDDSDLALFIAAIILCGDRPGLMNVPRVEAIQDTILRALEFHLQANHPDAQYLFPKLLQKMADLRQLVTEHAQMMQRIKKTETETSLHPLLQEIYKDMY

The nature of assay [20]: Cellular Toxicity (caspase-3) Mesangial (AID 660).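 Note: combined caspase 3 and 7 activity read by Caspase-Glo luminescence; cells exposed to compound for 16 h before the caspase read.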 Put shortly:
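Luminescent Caspase-Glo 3/7 readout (aminoluciferin substrate cleavage, 20 min RT) after 16 h compound exposure at 37 °C of normal human mesangial cells. Signal increase normalized between DMSO basal and 100 uM tamoxifen; Hill-equation AC50.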

Sequence of Peroxisome proliferator-activated receptor gamma (Homo sapiens) (P37231 whole entry, looked up): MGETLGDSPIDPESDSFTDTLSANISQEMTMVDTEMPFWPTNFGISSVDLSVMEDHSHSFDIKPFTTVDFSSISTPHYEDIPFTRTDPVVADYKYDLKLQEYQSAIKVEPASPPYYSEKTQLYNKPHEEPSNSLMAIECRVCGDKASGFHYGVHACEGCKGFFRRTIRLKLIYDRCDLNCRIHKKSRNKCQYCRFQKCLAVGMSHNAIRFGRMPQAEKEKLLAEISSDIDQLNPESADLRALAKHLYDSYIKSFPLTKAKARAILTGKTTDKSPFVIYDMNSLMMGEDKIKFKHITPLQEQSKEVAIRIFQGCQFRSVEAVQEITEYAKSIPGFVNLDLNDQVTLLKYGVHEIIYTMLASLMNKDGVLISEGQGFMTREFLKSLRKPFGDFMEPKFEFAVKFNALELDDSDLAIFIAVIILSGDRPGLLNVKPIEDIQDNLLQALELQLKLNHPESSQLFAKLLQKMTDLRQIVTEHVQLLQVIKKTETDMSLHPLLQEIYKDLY
Sequence of Tumor necrosis factor (Homo sapiens) (P01375 whole entry, looked up): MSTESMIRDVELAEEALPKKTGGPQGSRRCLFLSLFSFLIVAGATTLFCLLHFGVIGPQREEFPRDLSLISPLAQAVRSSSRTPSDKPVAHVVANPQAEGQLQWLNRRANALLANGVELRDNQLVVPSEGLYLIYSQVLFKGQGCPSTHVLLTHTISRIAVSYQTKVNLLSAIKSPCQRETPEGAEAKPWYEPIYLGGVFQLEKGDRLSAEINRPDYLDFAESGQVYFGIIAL
Sequence of Cytochrome P450 3A4 (Homo sapiens) (P08684 whole entry, looked up): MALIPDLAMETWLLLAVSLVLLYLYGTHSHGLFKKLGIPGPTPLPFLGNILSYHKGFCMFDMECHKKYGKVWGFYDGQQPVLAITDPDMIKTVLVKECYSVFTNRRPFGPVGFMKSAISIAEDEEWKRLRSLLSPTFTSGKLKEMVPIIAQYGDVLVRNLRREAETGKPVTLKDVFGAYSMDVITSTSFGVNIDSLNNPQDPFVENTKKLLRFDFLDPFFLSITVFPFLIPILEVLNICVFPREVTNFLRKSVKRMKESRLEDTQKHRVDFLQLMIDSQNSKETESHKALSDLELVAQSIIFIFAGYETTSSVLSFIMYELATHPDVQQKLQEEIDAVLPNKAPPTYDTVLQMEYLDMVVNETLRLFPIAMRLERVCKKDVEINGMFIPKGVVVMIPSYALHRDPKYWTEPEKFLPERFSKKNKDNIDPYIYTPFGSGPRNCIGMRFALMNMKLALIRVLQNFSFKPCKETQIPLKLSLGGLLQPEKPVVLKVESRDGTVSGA
Sequence of Nuclear receptor ROR-gamma (Homo sapiens) (P51449 whole entry, looked up): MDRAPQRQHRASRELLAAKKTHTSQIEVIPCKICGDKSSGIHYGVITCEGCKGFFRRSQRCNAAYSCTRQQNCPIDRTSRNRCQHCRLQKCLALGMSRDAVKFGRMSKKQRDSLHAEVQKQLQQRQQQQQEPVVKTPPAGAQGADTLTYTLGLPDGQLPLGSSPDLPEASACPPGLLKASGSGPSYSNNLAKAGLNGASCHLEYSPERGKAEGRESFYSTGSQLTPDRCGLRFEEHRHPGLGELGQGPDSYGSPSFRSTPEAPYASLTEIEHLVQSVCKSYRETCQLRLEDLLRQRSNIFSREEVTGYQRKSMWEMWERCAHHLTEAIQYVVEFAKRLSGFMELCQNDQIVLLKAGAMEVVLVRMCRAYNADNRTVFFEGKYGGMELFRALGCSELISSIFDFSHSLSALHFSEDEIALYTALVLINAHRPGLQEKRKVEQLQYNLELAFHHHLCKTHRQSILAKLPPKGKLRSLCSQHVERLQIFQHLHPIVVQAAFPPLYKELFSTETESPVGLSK

Regarding `CCCCOC(=O)COc1ccc(Cl)cc1Cl`, in assay [1], the Potency is above 92 µM. Moreover, the activity change, negative = cytotoxicity in assay [2] is 1.3%. Further, the Potency entry in assay [3], in assay [4], in assay [6], in assay [7], in [8] and in assay [11] was “inactive” in each case. Moreover, the Potency result in [12] and in [13] was “inactive” in each case. Also, the result in assay [5] and in [14] was inactive. The activation is -0.84% and -2.7% in assay [9]; 1.36% and -1.12% in assay [10].

Turning to `Oc1ccc(O)c2c(O)cccc12`, the figures for the Potency in assay [1], in assay [8] and in assay [12] were 30 µM (active), 42.2 µM (active) and 66.8 µM (active), respectively. Besides, the activity change, negative = cytotoxicity in [2] is -29%. In addition, the Potency entry in assay [3], in assay [15], in assay [4], in [17] and in assay [7] was “inactive” each time. In addition, the molecule was called inactive in assay [16] and in assay [14]. In addition, in assay [9], the activation is -2.36%.

In the case of `Cc1c2ccccc2c(C)c2c1ccc1ccccc12`, the Potency in [1] is 36.6 µM (active); in [17], 4.47 µM (active) and 15.8 µM (active); in assay [8], 10.6 µM (active) and 24.3 µM (active); in assay [9], 44.7 µM (active); in assay [12], 13.3 µM (active). For the same molecule, the activity change, negative = cytotoxicity in assay [2] was -137% (active). Also, the Potency result in assay [15], in [18] and in assay [11] was “inactive” each time. The molecule was called inactive in assay [16].

`CCCCCCCC/C=C\CCCCCCCC(=O)N(CCO)CCO`: in [1], the Potency was 68.3 µM (active). For the same molecule, the Potency result in assay [3], in assay [15], in assay [17], in [7], in [11] and in assay [13] was “inactive” throughout. For the same molecule, in assay [19], the molecule was classed as inactive. For the same molecule, the values for the activation in assay [9] and in assay [10] were -2.93% and 3.7%, respectively.

With `Nc1ccc(N)c(Cl)c1`, the Potency is 31.6 µM (active) in assay [2], 10 µM (active) in assay [4] and 23.7 µM (active) in assay [8]. Further, the Potency result in assay [15], in [18], in assay [17], in assay [6], in [7] and in assay [12] was “inactive” throughout. Besides, in assay [13], the Potency entry is “inactive”. Besides, the call in assay [20], in assay [19] and in [14] was inactive. In addition, in [9], the activation is 1.03%.

Consider `c1ccc2ncccc2c1`, for which the Potency in assay [1] was above 92 µM. Further, the activity change, negative = cytotoxicity in [2] is -0.00606%. In addition, the Potency result in assay [3], in [15], in [17], in assay [8], in assay [11] and in assay [12] was “inactive” each time. The Potency result in assay [13] was “inactive”. Further, the molecule was called inactive in assay [20], in assay [16], in assay [19], in assay [5] and in assay [14]. In addition, the activation in [9] is -4.75%.

Regarding `CN(C)c1ccc(Cc2ccc(N(C)C)cc2)cc1`, the Potency in [1] was above 92 µM. Further, the activity change, negative = cytotoxicity in assay [2] is -18.8%. In addition, the Potency entry in [15], in [18], in assay [6], in assay [7] and in assay [13] was “inactive” throughout. The outcome in [20], in assay [19] and in assay [5] was inactive. In addition, the activation in assay [9] is 6.8% and -1.08%; in [10], -0.0867% and 0.169%.

As for `COc1ccc([N+](=O)[O-])cc1N`, the Potency in assay [1] was above 92 µM; in assay [8], 30.6 µM (active). Moreover, the activity change, negative = cytotoxicity in [2] is -29.6%. Moreover, the outcome in [20], in assay [16], in [19], in assay [5] and in assay [14] was inactive. The Potency entry in assay [4], in assay [17], in assay [6], in [7], in [12] and in assay [13] was “inactive” in each case. The activation in assay [9] was -2.91% and -2.52%; in assay [10], 2.19% and -0.307%.

Take `O=[N+]([O-])c1cc(Cl)c(Cl)c(Cl)c1Cl`: the results for the Potency in assay [2], in assay [8] and in assay [12] were 7.94 µM (active), 29.8 µM (active) and 33.5 µM (active), respectively. Further, the Potency entry in [3], in assay [15], in [18], in [4], in [6] and in assay [7] was “inactive” each time. The Potency entry in assay [11] is “inactive”. Also, the molecule was classed as inactive in assay [19] and in assay [14]. In addition, the activation is 0.035% in assay [9] and -0.62% in assay [10].

The values are drawn from PubChem BioAssay (NCATS).
